From PubChem
Vaccinia pol inh – vaccinia E9 polymerase processive synthesis inhibitors, primary screen, biochemical, absorbance; Vaccinia virus DNA polymerase (E9) processive complex; in vitro processive DNA synthesis, absorbance read-out; hits give low values; normalized absorbance, % (test concentration not listed); 0.94% of 46,000 active; AID 493162, 2011; in the data active = normalized absorbance mostly below about 85%, no sharp cut-off; inactive = mostly above about 86%
* hit, by the source's call. Many of the other results were omitted from the sample, so hits are more common in it than they were.

SMILES	Vaccinia pol inh
N#Cc1ccc(CSC2=NCCN2)cc1	71*
O=C(CS(=O)(=O)c1c[nH]c2ccccc12)N1CCN(c2ccccc2)CC1	100
CCC(C)NC(=O)c1ccc(N(CC)CC)cc1 (configuration not stated)	100
O=C(NCC1CCCO1)c1cc2c(s1)CCC2 (configuration not stated)	103
COc1ccccc1C1CCN(C(=O)CSCc2cccc3ccccc23)CC1	103
CCCCN1CCN(c2nc(-c3ccccc3)c3cc(C)ccc3n2)CC1	100
CN(C)CCNc1cc(-c2ccncc2)nc2ccccc12	63
CCCCC/C=C\C=C\[C@@H](O)CCCCCCCC(=O)O	100
O=C(O)c1cc2c(s1)CCCC2	96
NC(=O)c1ccccc1N=c1cc(-c2ccccc2)oc2ccc(Cl)cc12	100
CCn1c2ccccc2c2cc(CN3CCC(N4CCCCC4)CC3)ccc21	89
CCOC(=O)Cn1cnc2sc(-c3ccccc3)cc2c1=O	101
COC(=O)c1cccc2c1-c1ccccc1/C2=N/O	58*
O=C(COC(=O)C1c2ccccc2Oc2ccccc21)NC1CC1	106
O=C(Nc1cc(Cl)nc(NC(=O)C2CCCC2)n1)C1CCCC1	106
COc1cc2cc3c4c(cc(OC)c(OC)c4c2cc1OC)CCN3C	66*
COc1ccc(OC)c(S(=O)(=O)N2CCCc3ccccc32)c1	103
CC1(C)CC(=O)C(/C=N/n2cnc3ccccc3c2=O)=C(O)C1	100
COC(=O)c1ccccc1NC(=O)CSc1nnc(CSc2nc(C)cc(C)n2)o1	100
COC(=O)c1ccccc1C(=O)c1ccccc1	92
COC(=O)C1=C(C)NC(=S)NC1c1cc2c(cc1Br)OCO2 (configuration not stated)	100
Cc1ccc(C)c(NCCOc2ccccc2)c1	100
Cc1cc(N(C)Cc2ccccc2)nc2cc(O)ccc12	77*
O=S(=O)(NCCNC/C=C/c1ccc(Br)cc1)c1cccc2cnccc12	89*
S=c1sscc1-c1ccccc1	100
SMILES	Vaccinia pol inh
O=C(/C=C/c1ccco1)NCCc1ccccc1	102
CCC(Sc1nc2ccccc2c2nc3ccccc3n12)C(=O)N1CCOCC1 (configuration not stated)	83
Cc1ccc(OCCn2ncc3ccccc3c2=O)c(C)c1	108
Cc1ccc(NCC(O)Cn2c3ccccc3c3ccccc32)cc1 (configuration not stated)	100
CC(=O)[C@H]1CCC2C3CCC4=CC(=O)CC[C@]4(C)C3CC[C@@]21C (some centres not stated)	99
COc1ccc(-c2cn3c(C)c(C(=O)N4CCN(c5ccccc5)CC4)sc3n2)cc1	103
Cc1cc(C)cc(N2C(=O)CC(n3ccnc3)C2=O)c1 (configuration not stated)	103
COc1ccc(-c2ccc3ccccc3n2)cc1OC	101
Cc1ccc2c(c1)c1cccc3c1n2CCN3CCC(N)=O	63*
CN1CN=C(SCc2cccc(C#N)c2)NC1	76*
N=C1/C(=C\c2coc3ccccc3c2=O)C(=O)N=C2SC=NN12	46*
NC(=O)c1ccccc1O	99
CCS(=O)(=O)N1CCN=C1SCc1ccc(Cl)cc1Cl	21*
COc1ccc(/C=C/C(=O)N2c3ccccc3COC2c2ccccc2)cc1 (configuration not stated)	100
Cc1ccc(/C=C2/C=CC(=O)O2)o1	82*
Cc1ccc2oc(-c3ccc(Cl)cc3)cc(=O)c2c1	108
CCCc1nnc(SCC(=O)O)n1N	89
COc1ccc(OCCn2c(-c3ccc(Cl)cc3)nc3ccccc3c2=O)cc1	99
CCn1c(SCC(=O)NC2CCCC2)nnc1-c1c[nH]c2ccccc12	100
COC(CN=C1COc2cccnc2N1)OC	95
Oc1ccc(Br)cc1C=NCC12CCC3CC(CC(C3)C1)C2	100
CCN1C(=O)c2ccccc2Sc2ccc(NC(=O)NC3CCCC3)cc21	90
CCN1C(=O)/C(=C/N(C(C)=O)c2ccccc2)SC1=S	91
Oc1cc2c(cc1C(Nc1ccccn1)c1ccc3c(c1)OCO3)OCO2 (configuration not stated)	101
O=C(c1ccc2c(c1)N(Cc1ccc(F)cc1)CCS2)N1CCCCC1	89
SMILES	Vaccinia pol inh
CCOc1ccccc1N(C)C(=O)c1cc2c(=O)n(CC)c3ccccc3c2s1	88
COc1cccc2c1OC1=C(C(=O)CC(C)(C)C1)C2CC(=O)c1ccc(F)cc1 (configuration not stated)	96
COc1ccc(Nc2cc(C(=O)N3CCc4ccccc4C3)c3ccccc3n2)c(OC)c1	101
CCn1c(=O)c2cc(C(=O)NCCCN3CCCCCC3)sc2c2ccccc21	60
CC1CC(C)CN(CCCNC(=O)c2cc3c(=O)[nH]c4ccccc4c3s2)C1 (configuration not stated)	58*
O=C(O)C1CCN(C(=O)C(F)(F)F)CC1	112
Fc1cc(F)c2c(c1)sc1nnc(-c3ccccc3)n12	86
Cc1ccc(S(=O)(=O)N(C)/N=C/c2cccc(Br)c2)cc1	100
CCOC(=O)c1c(NC(C)=O)sc2c1CCCCC2	100
